Results published in PubChem BioAssay (NCI).
The panel holds about 79,000 compounds, 15% with a hit somewhere; the sample as a whole holds those more often. Values without a mark were called inactive. Activity calls are given as the source filed them. Rule as the data show it: active = growth inhibition above about 70%; inactive = the rest.

Experiment: NCI Yeast Anticancer Drug Screen. Data for the mlh1 rad18 strain (AID 175)
Settings: S. cerevisiae mlh1 rad18 strain growth inhibition; at 50.0 µM; stronger effect = higher value
Method in brief: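 Test agents were incubated with a yeast strain of defined genotype (DNA damage repair defect). Inhibition of growth was derived by comparison with vehicle-exposed cultures.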
`C=CC(=N)N` showed a growth inhibition of 7.6%. In the case of `Cc1ccc(S(=O)(=O)N/N=C/c2ccccc2)cc1`, the growth inhibition is reported as 7.35%. Work on `COC(=O)C(/C(=N/NC(N)=O)C(=O)Nc1c(C)cccc1C(C)(C)C)c1nc2ccc(Cl)cc2[nH]c1=O` (configuration not stated) yielded a growth inhibition of 0.1%. Work on `[Cl][Pt+2][Cl].[NH-]C(CO)C([NH-])CO` (configuration not stated) yielded a growth inhibition of -61.5%. In the case of `N#CC(c1ccccc1)[N+](=O)[O-]` (configuration not stated), the growth inhibition is reported as 22.8%. `CN=NNc1ccccc1` showed a growth inhibition of -6.4%. `Nc1ccc(C(C(=O)O)c2ccccc2)cc1Cl` (configuration not stated) gave a growth inhibition of 5.65%. `O=c1cc(Cl)ncn1C1OC(CO)C(O)C1O` (configuration not stated) gave a growth inhibition of -25.3%. Molecule `O=S(=O)(c1ccccc1)c1ccc(O)cc1` has a growth inhibition of -15.7%. For `COC(=O)Cc1ccc2c(c1)Sc1ccc(CC(=O)OC)cc1N2C`, the growth inhibition was -36.3%. For `CCC(C)CN1C(=O)NC(C)(Cc2ccccc2)C1=O` (configuration not stated), the growth inhibition was 4.25%. For `CC(=O)CC(=O)NCCCc1ccccc1`, the growth inhibition was -11.9%. `COC(=O)C1(C)CCCC2(C)C3CC4OC4(C(C)C)CC3(O)CCC12` (configuration not stated) gave a growth inhibition of 42.1%. For `COC(=O)c1c([N+](=O)[O-])ncn1C1CC(OC(C)=O)C(COC(C)=O)O1` (configuration not stated), the growth inhibition was 5.25%. For `COC(=O)c1c(O)ccc(O)c1C(=O)OC`, the growth inhibition was -21.6%. `COc1ccc(/C(=N/NS(=O)(=O)c2ccc([N+](=O)[O-])cc2)C2COC(=O)C2)cc1OC` (configuration not stated) showed a growth inhibition of 2.25%. Work on `COc1cc(/C=N/NC(=O)Cc2cccc3ccccc23)ccc1O` yielded a growth inhibition of 8.8%. For `Nc1nc(-c2ccncc2)cc(-c2cc(-c3ccncc3)nc(N)n2)n1`, the growth inhibition was 10.3%. For `O=[N+]([O-])c1cccc(NC(c2ccccc2)S(=O)(=O)O)c1` (configuration not stated), the growth inhibition was 5.15%. `O=[N+]([O-])C(C(Cl)=C(Cl)Cl)=C(N1CCCCC1)N1CCCCC1` gave a growth inhibition of -13.9%. For `CC1(C)OCC2(CO1)CSCCCSCC1(COC(C)(C)OC1)CSCCCSC2`, the growth inhibition was -3.8%. For `C=C1CCC2[C@](C)(CCC[C@]2(C)C(=O)O)[C@@H]1CCc1ccoc1` (some centres not stated), the growth inhibition was 78.8% (active).
